An excerpt weighted towards active compounds, which were near 1.2% of everything screened.
PG9 Ab binder: small molecules binding HIV-1 gp120 antibody PG9. TR-FRET gp120-PG9 antibody binding. inhibition, % at 6.7 µM. 360,000 compounds, 0.43% hits; in the data active = inhibition above about 8.5%
PKA-R2B activ: activators of human PKA-R2B complex. PKA-R2B holoenzyme dissociation, Cy5-IP20 fluorescence polarization; R2B truncated from residue 108, S112A mutant; 0% DMSO only, 100% 113 µM cGMP. P22694+P31323. 340,000 compounds, 0.079% hits. activation, % at 11.4 µM. AID 504700;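 active = activation above a cutoff set at the mean over all compounds plus 3 SD, cut at about 18% in these data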;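 note: higher means more holoenzyme dissociation and a rise in polarization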
Rev-erbA mod: modulators of human Rev-erb alpha DNA binding. activity, % at 10 µM. Rev-erbα–FITC-DNA binding, fluorescence polarization, 90 min. 370,000 compounds, 0.79% hits;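 active = activity above about 14%, limit read from the data; passing the limit was not always enough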
Target sequence (P20393 whole entry, looked up): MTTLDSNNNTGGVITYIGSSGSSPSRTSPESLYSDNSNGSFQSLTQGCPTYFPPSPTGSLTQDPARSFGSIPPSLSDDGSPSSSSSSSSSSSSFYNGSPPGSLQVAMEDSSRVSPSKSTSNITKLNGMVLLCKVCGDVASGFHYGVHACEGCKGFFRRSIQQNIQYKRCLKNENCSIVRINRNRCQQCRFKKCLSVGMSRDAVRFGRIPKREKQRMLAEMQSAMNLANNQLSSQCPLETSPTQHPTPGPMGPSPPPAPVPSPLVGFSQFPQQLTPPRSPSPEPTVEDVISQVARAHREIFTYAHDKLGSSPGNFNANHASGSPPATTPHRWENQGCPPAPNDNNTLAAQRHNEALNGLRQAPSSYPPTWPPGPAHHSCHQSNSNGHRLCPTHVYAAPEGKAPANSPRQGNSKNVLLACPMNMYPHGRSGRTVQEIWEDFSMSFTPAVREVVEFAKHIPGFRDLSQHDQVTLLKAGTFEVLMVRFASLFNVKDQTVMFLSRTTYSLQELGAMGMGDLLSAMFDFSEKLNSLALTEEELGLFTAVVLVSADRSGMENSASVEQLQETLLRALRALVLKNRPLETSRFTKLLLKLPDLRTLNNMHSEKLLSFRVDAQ
PKA-R1A act: activates the PKA-R1A holoenzyme complex | 340,000 compounds, 0.083% hits | activation, % at 11.4 µM | AID 504707 | PKA-R1A dissociation, Cy5-IP20 fluorescence polarization; scaled: DMSO 0%, 113 µM cGMP 100%;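 active = percent activation above the mean of all tested compounds plus 3 SD, cut at about 19% in these data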;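 note: higher means more PKAc released from R1A so a rise in polarization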
PG9 binder conf: PG9 antibody binding, confirmed; shares compounds with PG9 Ab binder; TR-FRET PG9 antibody binding, biochemical; inhibition, % at 6.7 µM; 1,500 compounds, 90% hits; AID 651571; in the data active = inhibition above about 9%
PGV04 counter: counter-screen for PG9 binders: binding control antibody PGV04; shares compounds with PG9 Ab binder; TR-FRET PGV04 antibody-gp120 binding, biochemical; inhibition, % at 6.7 µM; 1,500 compounds, 95% hits; in the data active = inhibition above about 9.5%
NR1D1 mod conf: Rev-erb alpha (human) modulation, hit confirmation | Rev-erb alpha FITC-DNA binding, fluorescence polarization, 90 min | activation, % at 25 µM | shares compounds with Rev-erbA mod | 3,000 compounds, 61% hits;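 active = activation at or above a set limit, or at least 3 SD above the negative control mean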
RORg DNA counter: affects RORgamma DNA binding in a Rev-erb alpha counter-screen; shares compounds with Rev-erbA mod; purified RORgamma protein-FITC-DNA binding, fluorescence polarization; IC50, µM; 910 compounds, 8% hits; AID 1259320;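 active = Compounds whose fitted half-maximal concentration for disrupting protein-DNA binding is below 10 micromolar; the record names Rev-erb in its text, so the target is in doubt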
Each line names hits and unclear results; the compound was inactive in the other large screens (follow-up assays come after a bar, where shown).

O=C(Nc1ccc(F)cc1)OCc1cn(Cc2cccc(F)c2)nn1	none (no result: PG9 Ab binder, PKA-R2B activ, PKA-R1A act)
O=C(CSc1ncnc2c1oc1ccccc12)Nc1ccccc1C(F)(F)F	PG9 Ab binder 65.7, Rev-erbA mod 348.0 | PG9 binder conf 27.3 | PGV04 counter 74.8 | NR1D1 mod conf 341.2
O=C(NCC(c1ccccc1)c1ccccc1)[C@H](Cc1c[nH]c2ccccc12)NC1(C(=O)NC2CCCCC2)CCN(Cc2ccccc2)CC1	none (no result: PG9 Ab binder, PKA-R2B activ, PKA-R1A act)
COC(=O)c1ccc2nc(NC(=O)CCS(=O)(=O)c3ccccc3)sc2c1	PG9 Ab binder 15, Rev-erbA mod 43 | PG9 binder conf 25 | PGV04 counter 36 | NR1D1 mod conf 18
c1ccc2c(c1)[nH]c1ccncc12	none
COc1cc(NCc2ccc3nc(N)nc(N)c3c2C)cc(OC)c1OC	none (no result: PG9 Ab binder, PKA-R2B activ, PKA-R1A act)
CC(=O)Nc1ccc(C(=O)CSc2cc(C)c3cccc(C)c3n2)cc1	PG9 Ab binder 17, Rev-erbA mod 37 | PG9 binder conf 23 | PGV04 counter 48 | NR1D1 mod conf 30
Cc1cc(-n2c(SCC(=O)Nc3ccc(F)c(F)c3)nc3n[nH]c(C)c3c2=N)ccc1Cl	PG9 Ab binder 21, Rev-erbA mod 51 | PG9 binder conf inactive | PGV04 counter inactive | NR1D1 mod conf 27
COc1ccc(-n2nc(C(=O)NCC(=O)Nc3ccc(F)cc3)c3ccccc3c2=O)cc1	PG9 Ab binder 11, Rev-erbA mod 39 | PG9 binder conf 17 | PGV04 counter 25 | NR1D1 mod conf inactive
O=C(Cn1cnc2c(cnn2-c2ccc(F)cc2)c1=O)N1CCN(c2ccccc2F)CC1	none
COc1ccc(CN2CCC(CNC(=O)Nc3ccccc3)CC2)cc1	none (no result: PG9 Ab binder, PKA-R2B activ, PKA-R1A act)
CCN1/C(=C/c2ccc3cc(C)ccc3[n+]2C)Sc2ccc3sccc3c21	none
Cc1ccc(CSc2nc3ccncc3n2CC(=O)Nc2cc(C)cc(C)c2)cc1	PG9 Ab binder 24.9, Rev-erbA mod 80.7 | PG9 binder conf 32.2 | PGV04 counter 49.5 | NR1D1 mod conf 34.1 | RORg DNA counter 0.258
O=C(CSc1nnc(-c2ccccc2)n1-c1ccc(Cl)cc1)c1ccccc1Br	none (no result: PG9 Ab binder, PKA-R2B activ, PKA-R1A act)
CCOc1ccc(-c2nc(-c3ccncc3)no2)cc1OCC	none
COc1cc2cc(C#N)c(SCC(=O)Nc3cc(C)on3)nc2cc1OC	PG9 Ab binder 46, Rev-erbA mod 113 | PG9 binder conf 49 | PGV04 counter 69 | NR1D1 mod conf 75 | RORg DNA counter inactive
COC(=O)[C@]12C[C@H](CC(=O)N3CCSCC3)C(=O)N(CCc3ccc(OC)c(OC)c3)C1=C[C@H](C1CCCC1)O[C@@H]2C	none (no result: PG9 Ab binder, PKA-R2B activ, PKA-R1A act)
CCOC(=O)c1c(NC(=O)C2c3ccccc3Oc3ccccc32)sc(C(N)=O)c1C	PG9 Ab binder 33.4, Rev-erbA mod 40.5 | PG9 binder conf 28.3 | PGV04 counter 41.2 | NR1D1 mod conf 26.1
CCOC(=O)c1sc(=NC(=O)c2cccc(C)c2)n(C)c1C	none
CCOC(=O)N1CCN(C(=O)C[C@H]2C[C@@]3(C(=O)OC)C(=C[C@H](C(C)C)O[C@@H]3C3CC3)N(Cc3ccc4c(c3)OCO4)C2=O)CC1	none (no result: PG9 Ab binder, PKA-R2B activ, PKA-R1A act)
Cc1cc(NC(=O)CSc2nc3c(c(-c4cccnc4)c2C#N)CCC3)no1	PG9 Ab binder 20, Rev-erbA mod 41 | PG9 binder conf 32 | PGV04 counter 66 | NR1D1 mod conf 39
COC(=O)c1c(NC(=O)c2ccoc2C)sc2c1CCC2	none
CCOc1ccc(NC(=O)CNC(=O)c2nn(-c3ccc(OC)c(OC)c3)c(=O)c3ccccc23)cc1	PG9 Ab binder 40, Rev-erbA mod 111 | PG9 binder conf 23 | PGV04 counter 61 | NR1D1 mod conf 91 | RORg DNA counter inactive
CCCCn1c(=O)[nH]c(=O)c2c1nc(-c1ccc(-c3ccccc3)cc1)n2C	none
CCCCNC(=O)C[C@H]1C[C@@]2(C(=O)OC)C(=C[C@H](C(C)(C)C)O[C@@H]2C)N(Cc2ccc(Cl)cc2Cl)C1=O	none (no result: PG9 Ab binder, PKA-R2B activ, PKA-R1A act)
COC(=O)CSc1nc(C)c(C(=O)Nc2ccccc2C)c(-c2ccc(Cl)cc2)c1C#N	PG9 Ab binder 9.1, Rev-erbA mod 26.1 | PG9 binder conf inactive | PGV04 counter 16.3 | NR1D1 mod conf inactive

Screens from PubChem BioAssay.
